Test results reported in PubChem BioAssay AID485313 (National Center for Advancing Translational Sciences (NCATS), 2010).
In all, about 320,000 compounds went through this assay and about 7,600 (2.4%) were called active. A call without a number means that no potency is given here. Another 3% or so got no clear call; they are omitted. Calls come from the whole dose curve; as a rule, active = well fitted activation curve with a large enough effect; inconclusive = small, poorly fitted or top-dose-only effect; inactive = no such curve, though single readings can be large or run the other way. The sample as a whole holds a higher share of actives than the screen did.

Assay: qHTS Assay for NPC1 Promoter Activators; note: nearly all actives have a fitted effect of over 60% in size
Settings: Huh7 NPC1 promoter luciferase reporter, 24 h; series mostly up to 9.22 µM
Procedure, shortened: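 Luciferase expression driven by the NPC1 promoter was measured in stably transfected Huh7 cells after a 24 h compound incubation, using a luciferase reagent and a luminescence read.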
Potency is the fitted concentration of half-maximal effect.

Structure (SMILES) | Potency
CC(C)(C)NC(=O)CSC(=Nc1ccccc1F)NC#N | 3980 nM (active)
CCOC(=O)C1CCCN(C(=O)c2ccc(C)c(S(=O)(=O)N3CCCCC3)c2)C1 (configuration not stated) | inactive
O=C(N/N=C/c1cccc(Br)c1)c1ccc(N2CCCC2=O)cc1 | inactive
CN(C)C(=O)COC(=O)c1cccc(S(=O)(=O)N2CC3(C)CC2CC(C)(C)C3)c1 (configuration not stated) | inactive
COc1ccc(NC(=O)Nc2ccc3nsnc3c2)cc1 | 1780 nM (active)
CCN(CC(=O)Nc1ccc(NC(C)=O)cc1)C(=O)CSC(=S)N1CCCC1 | inactive
CCc1noc(C)c1C(=O)N1CCN(S(=O)(=O)c2cccc(C(F)(F)F)c2)CC1 | inactive
N#CC(=C1CCCC1)c1nc(-c2ccc(Cl)cc2)cs1 | 2510 nM (active)
CN1CCC(N(C)S(=O)(=O)c2ccc(NC(=O)c3cccc(C#N)c3)cc2)CC1 | inactive
CC(C)CC(=O)N/C(N)=N/c1nc2ccccc2s1 | 501 nM (active)
Cc1cc(C)nc(NC(=O)/C=C/c2ccc(Cl)cc2)n1 | inactive
COc1ccccc1CNC(=O)CCCN1C(=O)NC2(CCCC2)C1=O | inactive
O=C1C=C(c2cc(C(F)(F)F)cc(C(F)(F)F)c2)C[C@@H](c2ccc3c(c2)OCO3)C1 | inactive
CC1CC2C3CCC4=CC(=O)C=C[C@]4(C)[C@@]3(F)[C@@H](O)C[C@]2(C)[C@@]1(O)C(=O)CO (some centres not stated) | inactive
CCNC(=O)c1cccc(NC(=O)C2CC(=O)N(CCc3ccccc3)C2)c1 (configuration not stated) | inactive
CCCCN(CC(=O)Nc1cccc(S(=O)(=O)N2CCCC2)c1)Cc1nc2ccccc2c(=O)[nH]1 | inactive

Structure (SMILES) | Potency
CCCc1c(C(=O)O)cnn1-c1ccc(Cl)cc1 | inactive
CCn1nc(C(=O)NNC(=O)C2CSC3(C)CCC(=O)N23)c2ccccc2c1=O (configuration not stated) | inactive
Cc1ccc(-c2noc(CSc3nnc(-c4ccncc4)n3-c3ccc(F)cc3)n2)cc1 | inactive
Cc1ccc(S(=O)(=O)N(C)C)cc1NC(=O)c1ccc(-n2cncn2)c([N+](=O)[O-])c1 | inactive
COc1cc(Cl)ccc1OCc1cc(C(=O)N2CC[C@@H]3CCCC[C@H]3C2)no1 | inactive
CCN(CC)C(=O)N(CC)Cc1ccccc1 | inactive
O=C(c1cnn(-c2ccc(Cl)cc2)c1)c1ccccc1O | 3550 nM (active)
CN=c1scc(-c2cc(OC)ccc2OC)n1/N=C/c1c(C)[nH]c2ccccc12 | inactive
CC(=O)Nc1ccc(/C=C/C(=O)c2ccccc2)cc1 | 2510 nM (active)
CC1(C)CC(=O)C=C(c2cccc3c2Oc2ccccc2S3)C1 | inactive
CC(C)Cc1cc(C(=O)NCCc2ccccc2)no1 | 2820 nM (active)
CCN(CC)c1ccc(/C=N/NC(=O)CNC(=O)c2cccs2)cc1 | inactive
CCOc1ccc(C(=O)NC2CCN(CC(=O)NCc3cccs3)CC2)cc1 | inactive
CCn1c2ccc(F)cc2c2nnc(SCCN3CCOCC3)nc21 | inactive
O=C(/C=C/c1cccc([N+](=O)[O-])c1)OCC(=O)N1CCOCC1 | inactive
COc1ccc(NS(=O)(=O)c2ccc3oc(SCC(N)=O)nc3c2)cc1 | inactive
